Reference: PubChem BioAssay AID1159580 (chemical genetic matrix, 2015)
Values joined by “and” are separate entries in the source; they are usually repeats but may differ in a detail not shown here. Identical values can stand only once. In all, about 5,500 compounds went through this assay and about 2,000 (36%) were called active. Not shown: some 18% with an inconclusive outcome. Cut-off read from the data, not from the text of the source: active = normalized growth mostly below about 0.91 (no sharp cut-off); inconclusive = no clear call, values can overlap the other calls; inactive = mostly above about 0.92. The list shows a part of the results.

Test: chemical genetic growth profiling, strain panel (AID 1159580);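 note: tested at 20 µM; growth read once vehicle control cultures reached saturation at 30 °C; 1 = growth at the plate median or of vehicle wells; lower values mean less growth of the strain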
Conditions: S. cerevisiae deletion strains, growth OD

Measured: normalized growth

CCNC(=O)CC[C@H](N)C(=O)O
inactive: locus YAL021C, strain ccr4, stronger effect = lower value 0.995 | locus YAL026C, strain drs2, stronger effect = lower value 1 | locus YAL030W, strain snc1, stronger effect = lower value 0.998 | locus YBL061C, strain skt5, stronger effect = lower value 0.993 | locus YBR009C, strain hhf1, stronger effect = lower value 1.02 | locus YBR021W, strain FUR4, stronger effect = lower value 1.03 | locus YBR023C, strain chs3, stronger effect = lower value 0.993 | locus YBR171W, strain sec66, stronger effect = lower value 1 | locus YBR229C, strain ROT2, stronger effect = lower value 0.991 | locus YBR231C, strain swc5, stronger effect = lower value 0.997 | locus YBR279W, strain paf1, stronger effect = lower value 1 | locus YCL011C, strain gbp2, stronger effect = lower value 1 | locus YCL016C, strain dcc1, stronger effect = lower value 0.996 | locus YCL029C, strain bik1, stronger effect = lower value 0.988 | locus YCL061C, strain MRC1, stronger effect = lower value 1 | locus YCL069W, strain vba3, stronger effect = lower value 1.01 | locus YCR088W, strain abp1, stronger effect = lower value 1 | locus YDL005C, strain med2, stronger effect = lower value 0.986 | locus YDL035C, strain GPR1, stronger effect = lower value 1.04 | locus YDL040C, strain nat1, stronger effect = lower value 0.998 | locus YDL074C, strain BRE1, stronger effect = lower value 1.02 | locus YDL101C, strain DUN1, stronger effect = lower value 0.965 | locus YDL134C, strain PPH21, stronger effect = lower value 1.01 | locus YDL185W, strain tfp1, stronger effect = lower value 0.996 | locus YDL192W, strain arf1, stronger effect = lower value 1 | locus YDR001C, strain nth1, stronger effect = lower value 0.997 | locus YDR069C, strain doa4, stronger effect = lower value 1.03 | locus YDR101C, strain arx1, stronger effect = lower value 1 | locus YDR137W, strain rgp1, stronger effect = lower value 1.01 | locus YDR159W, strain sac3, stronger effect = lower value 0.992 | locus YDR162C, strain NBP2, stronger effect = lower value 1.03 | locus YDR195W, strain ref2 0.994 | locus YDR297W, strain sur2, stronger effect = lower value 0.99 | locus YDR318W, strain mcm21, stronger effect = lower value 0.999 | locus YDR334W, strain swr1, stronger effect = lower value 1 | locus YDR335W, strain msn5, stronger effect = lower value 1 | locus YDR388W, stronger effect = lower value 1 | locus YDR392W, strain spt3, stronger effect = lower value 0.991 | locus YDR502C, strain sam2, stronger effect = lower value 0.999 | locus YEL003W, strain gim4, stronger effect = lower value 1.01 | locus YEL037C, strain rad23, stronger effect = lower value 0.996 | locus YEL061C, strain CIN8 (second series), stronger effect = lower value 1 | locus YEL061C, strain CIN8, stronger effect = lower value 0.999 | locus YER015W, strain faa2, stronger effect = lower value 1.01 | locus YER016W, strain bim1, stronger effect = lower value 0.991 | locus YER110C, stronger effect = lower value 0.981 | locus YER111C, strain swi4, stronger effect = lower value 1 | locus YER155C, strain BEM2 (second series), stronger effect = lower value 0.99 | locus YER155C, strain BEM2, stronger effect = lower value 0.974 | locus YER167W, strain BCK2, stronger effect = lower value 0.995 | locus YFR010W, strain ubp6, stronger effect = lower value 1 | locus YGL078C, strain dbp3, stronger effect = lower value 0.988 | locus YGL086W, strain mad1, stronger effect = lower value 1 | locus YGL167C, strain pmr1, stronger effect = lower value 0.997 | locus YGL173C, strain kem1, stronger effect = lower value 0.996 | locus YGL227W, strain vid30, stronger effect = lower value 0.992 | locus YGL240W, strain doc1, stronger effect = lower value 1 | locus YGL248W, strain PDE1, stronger effect = lower value 1 | locus YGL253W, strain hxk2, stronger effect = lower value 1 | locus YGR135W, strain pre9, stronger effect = lower value 1.01 | locus YGR252W, strain gcn5, stronger effect = lower value 1.04 | locus YHR013C, strain ard1, stronger effect = lower value 0.987 | locus YHR027C, strain rpn1, stronger effect = lower value 1.01 | locus YHR030C, strain SLT2, stronger effect = lower value 0.999 and 1.01 | locus YHR079C, strain IRE1 (second series), stronger effect = lower value 0.997 | locus YHR079C, strain IRE1, stronger effect = lower value 1.04 | locus YHR094C, strain hxt1, stronger effect = lower value 0.989 | locus YHR129C, strain ARP1, stronger effect = lower value 0.995 | locus YHR142W, strain chs7, stronger effect = lower value 1.01 | locus YHR200W, strain rpn10, stronger effect = lower value 0.994 | locus YIL066C, strain RNR3, stronger effect = lower value 1.04 | locus YIL073C, strain SPO22, stronger effect = lower value 0.979 | locus YIL125W, strain kgd1, stronger effect = lower value 0.995 | locus YIR030C, strain dcg1, stronger effect = lower value 0.994 | locus YJL092W, strain hpr5, stronger effect = lower value 0.993 | locus YJL095W, strain BCK1 (second series), stronger effect = lower value 0.99 | locus YJL095W, strain BCK1, stronger effect = lower value 1 and 1.04 | locus YJL115W, strain asf1, stronger effect = lower value 0.999 | locus YJL129C, strain trk1, stronger effect = lower value 0.999 | locus YJL134W, strain LCB3, stronger effect = lower value 0.998 | locus YJL154C, strain vps35, stronger effect = lower value 1 | locus YJL164C, strain tpk1, stronger effect = lower value 1.01 | locus YJL166W, strain qcr8, stronger effect = lower value 1 | locus YJL168C, strain set2, stronger effect = lower value 0.991 | locus YJL187C, strain SWE1 (second series), stronger effect = lower value 0.996 | locus YJR043C, strain POL32, stronger effect = lower value 1.05 | locus YJR066W, strain TOR1, stronger effect = lower value 0.958 | locus YJR075W, strain HOC1, stronger effect = lower value 0.995 | locus YKL009W, strain mrt4, stronger effect = lower value 0.986 | locus YKL068W, stronger effect = lower value 0.987 | locus YKL085W, strain MDH1 (second series), stronger effect = lower value 1.02 | locus YKL085W, strain MDH1, stronger effect = lower value 1.02 | locus YKL160W, strain elf1, stronger effect = lower value 0.999 | locus YKR001C, strain vps1, stronger effect = lower value 1 | locus YKR026C, strain gcn3, stronger effect = lower value 1 | locus YKR091W, strain srl3, stronger effect = lower value 1 | locus YLL001W, strain dnm1, stronger effect = lower value 0.997 | locus YLL026W, stronger effect = lower value 0.993 | locus YLL041C, strain sdh2, stronger effect = lower value 1 | locus YLR027C, strain aat2, stronger effect = lower value 0.997 | locus YLR039C, strain RIC1, stronger effect = lower value 1.03 | locus YLR058C, strain SHM2, stronger effect = lower value 0.998 | locus YLR102C, strain apc9, stronger effect = lower value 0.987 | locus YLR113W, strain HOG1, stronger effect = lower value 1.02 | locus YLR221C, strain rsa3, stronger effect = lower value 1.01 | locus YLR258W, strain gsy2, stronger effect = lower value 0.994 | locus YLR262C, strain YPT6 (second series), stronger effect = lower value 0.984 | locus YLR262C, strain YPT6, stronger effect = lower value 1.04 | locus YLR268W, strain sec22, stronger effect = lower value 0.986 | locus YLR320W, strain mms22, stronger effect = lower value 0.999 | locus YLR330W, strain CHS5, stronger effect = lower value 1.01 | locus YLR342W, strain FKS1 (second series), stronger effect = lower value 1.03 | locus YLR342W, strain FKS1, stronger effect = lower value 1.02 | locus YLR357W, strain rsc2, stronger effect = lower value 0.962 | locus YLR370C, strain arc18, stronger effect = lower value 1 | locus YLR371W, strain rom2, stronger effect = lower value 0.989 | locus YLR384C, strain iki3, stronger effect = lower value 0.982 | locus YLR418C, strain cdc73, stronger effect = lower value 1.02 | locus YML016C, strain PPZ1, stronger effect = lower value 0.993 | locus YML032C, strain rad52, stronger effect = lower value 1.01 | locus YML120C, strain ndi1, stronger effect = lower value 1 | locus YML124C, strain tub3, stronger effect = lower value 0.996 | locus YMR058W, strain fet3, stronger effect = lower value 0.999 | locus YMR078C, strain ctf18, stronger effect = lower value 0.996 | locus YMR125W, strain sto1, stronger effect = lower value 0.996 | locus YMR129W, stronger effect = lower value 0.991 | locus YMR205C, strain PFK2, stronger effect = lower value 1.01 | locus YMR223W, strain ubp8, stronger effect = lower value 1.01 | locus YMR231W, strain pep5, stronger effect = lower value 1 | locus YMR263W, strain SAP30, stronger effect = lower value 0.989 | locus YMR307W, strain GAS1, stronger effect = lower value 1.06 | locus YNL067W, strain RPL9B, stronger effect = lower value 0.984 | locus YNL071W, strain lat1, stronger effect = lower value 1 | locus YNL183C, strain NPR1, stronger effect = lower value 0.953 | locus YNL209W, strain ssb2, stronger effect = lower value 1.01 | locus YNL233W, strain BNI4, stronger effect = lower value 1.01 | locus YNL248C, strain rpa49, stronger effect = lower value 1 | locus YNL250W, strain rad50, stronger effect = lower value 0.975 | locus YNL271C, strain bni1, stronger effect = lower value 0.999 | locus YNL298W, strain CLA4, stronger effect = lower value 0.995 | locus YNL307C, strain MCK1, stronger effect = lower value 0.992 | locus YNL322C, strain KRE1 (second series), stronger effect = lower value 0.979 | locus YNR049C, strain mso1, stronger effect = lower value 0.984 | locus YNR052C, strain pop2, stronger effect = lower value 0.998 | locus YOL006C, strain TOP1, stronger effect = lower value 1.07 | locus YOL012C, strain htz1 1.05 | locus YOL147C, strain pex11, stronger effect = lower value 0.998 | locus YOR001W, strain rrp6, stronger effect = lower value 1 | locus YOR061W, strain CKA2, stronger effect = lower value 1 | locus YOR069W, strain VPS5, stronger effect = lower value 0.988 | locus YOR070C, strain gyp1, stronger effect = lower value 1.01 | locus YOR080W, strain dia2, stronger effect = lower value 0.99 | locus YOR083W, strain WHI5, stronger effect = lower value 0.998 | locus YOR106W, strain vam3, stronger effect = lower value 1.01 | locus YOR136W, strain idh2, stronger effect = lower value 0.983 | locus YOR144C, strain elg1, stronger effect = lower value 0.995 | locus YOR184W, strain ser1, stronger effect = lower value 1 | locus YOR231W, strain MKK1, stronger effect = lower value 1.02 | locus YOR265W, strain rbl2, stronger effect = lower value 0.991 | locus YOR270C, strain vph1, stronger effect = lower value 1.04 | locus YOR290C, strain snf2, stronger effect = lower value 1 | locus YOR316C, strain cot1, stronger effect = lower value 0.99 | locus YPL051W, strain arl3, stronger effect = lower value 0.996 | locus YPL055C, strain LGE1, stronger effect = lower value 1.03 | locus YPL078C, strain atp4, stronger effect = lower value 0.991 | locus YPL106C, strain sse1, stronger effect = lower value 0.984 | locus YPL240C, strain hsp82, stronger effect = lower value 1.01 | locus YPL256C, strain CLN2, stronger effect = lower value 1.01 | locus YPR119W, strain clb2, stronger effect = lower value 1.01 | locus YPR141C, strain kar3, stronger effect = lower value 0.985 | locus YPR163C, strain tif3, stronger effect = lower value 0.995 | locus YPR167C, strain met16, stronger effect = lower value 0.998 | strain wtn01, stronger effect = lower value 0.989
